For some of these results: Entries with a potency or affinity are not part of this list. Calls of active or inactive are those of the source.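 How the source made its calls, unless noted: active means membrane potential signal rise above negative control mean plus 3 SD in both duplicates, also active in the earlier TRPC4 screen; inactive means the rest.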

Test [1] has as its system TRPC4 beta (transient receptor potential cation channel C4), mouse. The test is described as follows: TRPC4 cation channel opening, retest – cell-based, Fluo4 calcium, HEK293 TRPC4beta/mu-opioid, duplicates, 10 µM, confirmation (AID 2426;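 active means fluorescence ratio normalized to control raised more than 50% in primary screen plus both repeat runs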;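 on activation: percent rise of integrated ratio over buffer wells lacking compound which define 0%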). The note with it: Fluo4 calcium fluorescence, at 10 µM; hits give high values.
In test [2] the test system is transient receptor potential cation channel C4 beta (TRPC4), mouse. Description: TRPC4 cation channel opening, second retest – cell-based, second round, Fluo4, HEK293 TRPC4beta/mu-opioid, 1 µM, confirmation (AID 2461;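 active means primary screen active and over 50% activation in each of two duplicate runs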;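 on activation: 0% = wells without test compound as baseline of integrated fluorescence ratio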). The note with it: Fluo4 calcium fluorescence, at 1 µM; hits give high values.
Test [3] concerns TRPC4 (transient receptor potential cation channel C4 beta), mouse. The test is described as follows: potentiation of DAMGO EC20 TRPC4 response – cell-based, second round, Fluo-4, HEK293 TRPC4beta/mu-opioid, 1 µM, confirmation (AID 2554;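 active means primary screen hit whose fluorescence ratio, in both repeats, exceeds the weak agonist control mean by 3 SD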). The note with it: DAMGO EC20, Fluo-4 calcium flux, at 1 µM; hits give high values. Background: Calcium assays in cells follow changes in intracellular calcium, usually with a dye or a luminescent sensor.

The subject of test [4] is TRPC4 beta (transient receptor potential cation channel C4), mouse. Description: potentiation of DAMGO EC20 TRPC4 response – cell-based, Fluo-4, HEK293 TRPC4beta/mu-opioid, confirmation (AID 2555;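 active means primary screen hit whose calcium fluorescence ratio, in both repeats, exceeds the weak agonist control mean by 3 SD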). The note with it: DAMGO EC20, Fluo-4 calcium flux, at 10 µM; hits give high values.
Test [5] addresses Short transient receptor potential channel 4 (Mus musculus) (UniProt Q9QUQ5). The test is described as follows: blockers of DAMGO-evoked TRPC4 calcium flux – cell-based, Fluo4, HEK293 TRPC4beta/mu-opioid, confirmation (AID 2636;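 active means calcium signal cut by more than 3 SD below the full-agonist control yet still positive, in both repeats and the earlier primary screen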). The note with it: at 10 µM; hits give high values.
The target is the same in test [6]. The test is described as follows: blockers of DAMGO-evoked TRPC4 calcium flux – cell-based, second round, Fluo4, HEK293 TRPC4beta/mu-opioid, 1 µM, confirmation (AID 2637;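 active means calcium signal ratio cut to more than 3 SD under the fully stimulated control mean yet still positive, in both repeats and the primary screen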;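 on inhibition: percent of integrated ratio relative to wells lacking test compound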). The note with it: at 1 µM; hits give high values.
Test [7] shares this target. The test is described as follows: potentiation of DAMGO-evoked TRPC4 calcium signal – cell-based, HEK293 TRPC4/mu-opioid, Fluo-4 calcium, EC20 DAMGO, dose response (AID 434941;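 active means earlier screen potentiator hit that boosts the TRPC4 ion channel at some dose, with a dose response; inactive means no potentiation, no dose response, or not a prior hit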;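 further: calcium entry triggered by an EC20 dose of DAMGO at the co-expressed mu-opioid receptor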). The note with it: HEK293 TRPC4/mu-opioid cells, Fluo-4 calcium fluorescence; series mostly up to 20 µM.
For test [8] the target is unchanged. The test is described as follows: block of DAMGO-driven TRPC4 calcium entry – cell-based, HEK293 TRPC4/mu-opioid, Fluo-4 calcium, dose response (AID 434942;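 active means primary screen inhibitor hit that blocks the TRPC4 channel at some tested dose, yielding a dose curve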). The note with it: HEK293 TRPC4/mu-opioid cells, DAMGO-evoked Fluo-4 calcium ratio; series mostly up to 20 µM.
The target in test [9] is Short transient receptor potential channel 6 (Mus musculus) (UniProt Q61143). The test is described as follows: TRPC6 blockade by TRPC4 inhibitor hits – cell-based, HEK293, membrane potential dye, duplicate, selectivity assay for TRPC4 inhibitor project, confirmation (AID 434948;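 active means active in primary screen and both duplicates, each dropping signal beyond three positive-control SD with fluorescence still positive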). The following applies: HEK293 TRPC6, membrane potential dye fluorescence, at 10 µM, stimulated with maximal-effect acetylcholine; hits give high values.

For test [10] the target is unchanged. The test is described as follows: TRPC6 opening by TRPC4 activator hits – cell-based, HEK293, membrane potential dye, duplicate, selectivity assay for TRPC4 activator project, confirmation (AID 434950).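 On activation: 0% = buffer only wells and 100% = acetylcholine maximal-effect wells.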 The following applies: HEK293 TRPC6, membrane potential fluorescence, at 10 µM; activation: hits give high values; outcome: activation.
Test [11] shares this target. Description: positive modulators of mouse TRPC6 channel – HEK293 cells, membrane potential dye, duplicate, selectivity assay for TRPC4 potentiator project, confirmation (AID 434952;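 active means compound raising the membrane signal above positive-control mean plus 3 SD in both repeats, and a primary screen hit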). The following applies: HEK293 TRPC6, membrane potential dye fluorescence, at 10 µM, maximal acetylcholine added after compound; hits give high values.
The target in test [12] is Short transient receptor potential channel 4 (Mus musculus) (UniProt Q9QUQ5). The test is described as follows: calcium flux activators in TRPC4/5HT1a cells, counter-screen for TRPC4 activator project, cell-based, second counter screen, HEK293 TRPC4/5HT1a, Fluo-4 (AID 434977;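 active means calcium signal rise above buffer-control mean plus 5 SD in both duplicates, and also a hit in the primary screen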;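 on activation: plate controls were assay buffer for no effect and maximal serotonin response for full effect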). The note with it: Fluo-4 calcium flux, at 10 µM; hits give high values.
The nature of test [13]: serotonin-gated TRPC4 signal block – cell-based, second counter screen, HEK293 TRPC4/5HT1a, Fluo-4, counter-screen for TRPC4 inhibitor project, confirmation (AID 434978;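 active means primary screen active whose calcium signal fell more than 3 SD beyond the full-serotonin control mean in both duplicate plates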;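 on outcome: serotonin given first at submaximal then at maximal dose after compound preincubation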). The following applies: Fluo-4 calcium flux, at 10 µM, serotonin added to trigger calcium flux; hits give high values. (In general: The purpose of a counterscreen is to sort out artefacts and off-target activity.)

Test [14] concerns TRPC4 (mouse), co-expressed with 5HT1a in HEK293. Description: enhancement of serotonin-evoked TRPC4 response – cell-based, second counter screen, HEK293 TRPC4/5HT1a, Fluo-4, counter-screen for TRPC4 potentiator project, confirmation (AID 434979;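 active means signal rise over 3 SD above mean of control wells given weak agonist, in both repeats and first screen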). The following applies: Fluo-4 calcium flux, at 10 µM, serotonin added at its EC20 dose; hits give high values.
The nature of test [15]: nonspecific calcium rise without TRPC4 – cell-based, HEK293 mu-opioid receptor line, counter-screen for TRPC4 activator project, confirmation (AID 449723;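 active means hit in primary screen, with calcium signal over 5 SD above buffer well mean in both duplicates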;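 further: counter screen cells carry the mu-opioid receptor alone and lack TRPC4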). The note with it: HEK293 mu-opioid cells, Fluo-4 calcium fluorescence, at 10 µM; hits give high values.
Test [16] is described as follows: nonspecific potentiation of DAMGO calcium response – cell-based, HEK293 mu-opioid receptor line, counter-screen for TRPC4 allosteric potentiator project, confirmation (AID 449724;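 active means calcium signal rise more than 3 SD above the low-dose agonist control mean, in both duplicate plates and the primary screen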;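 further: HEK293 cells carrying mu-opioid receptor only with no TRPC4 channel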). The following applies: HEK293 mu-opioid receptor cells, Fluo-4 calcium flux, at 10 µM, compound added before EC20 DAMGO stimulus; hits give high values.

Short transient receptor potential channel 6 (Mus musculus), sequence (Q61143 whole entry, looked up): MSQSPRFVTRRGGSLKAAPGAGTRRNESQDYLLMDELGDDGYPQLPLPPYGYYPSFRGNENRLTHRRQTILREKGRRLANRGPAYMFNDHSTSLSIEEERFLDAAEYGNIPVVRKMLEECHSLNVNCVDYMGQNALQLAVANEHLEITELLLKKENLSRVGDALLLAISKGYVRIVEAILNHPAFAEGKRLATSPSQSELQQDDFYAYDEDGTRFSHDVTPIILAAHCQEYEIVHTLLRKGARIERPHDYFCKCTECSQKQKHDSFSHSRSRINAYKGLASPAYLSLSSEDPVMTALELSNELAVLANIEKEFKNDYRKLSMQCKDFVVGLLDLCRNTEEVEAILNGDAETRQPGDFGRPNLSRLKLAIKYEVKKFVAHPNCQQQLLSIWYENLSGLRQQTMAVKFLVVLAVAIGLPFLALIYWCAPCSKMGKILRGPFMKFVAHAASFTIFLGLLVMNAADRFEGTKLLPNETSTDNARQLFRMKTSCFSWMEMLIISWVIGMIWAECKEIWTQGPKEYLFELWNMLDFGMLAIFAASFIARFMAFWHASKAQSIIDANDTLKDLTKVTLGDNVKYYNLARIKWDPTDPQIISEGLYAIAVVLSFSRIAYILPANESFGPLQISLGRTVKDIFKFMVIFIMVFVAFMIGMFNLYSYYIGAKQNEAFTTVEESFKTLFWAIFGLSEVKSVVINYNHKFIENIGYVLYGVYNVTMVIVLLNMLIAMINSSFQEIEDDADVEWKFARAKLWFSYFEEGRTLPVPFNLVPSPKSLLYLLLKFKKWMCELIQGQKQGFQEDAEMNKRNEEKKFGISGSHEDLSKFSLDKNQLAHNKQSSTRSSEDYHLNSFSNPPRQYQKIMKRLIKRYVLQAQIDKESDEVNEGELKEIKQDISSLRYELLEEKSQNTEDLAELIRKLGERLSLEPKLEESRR
Short transient receptor potential channel 4 (Mus musculus), sequence (Q9QUQ5 whole entry, looked up): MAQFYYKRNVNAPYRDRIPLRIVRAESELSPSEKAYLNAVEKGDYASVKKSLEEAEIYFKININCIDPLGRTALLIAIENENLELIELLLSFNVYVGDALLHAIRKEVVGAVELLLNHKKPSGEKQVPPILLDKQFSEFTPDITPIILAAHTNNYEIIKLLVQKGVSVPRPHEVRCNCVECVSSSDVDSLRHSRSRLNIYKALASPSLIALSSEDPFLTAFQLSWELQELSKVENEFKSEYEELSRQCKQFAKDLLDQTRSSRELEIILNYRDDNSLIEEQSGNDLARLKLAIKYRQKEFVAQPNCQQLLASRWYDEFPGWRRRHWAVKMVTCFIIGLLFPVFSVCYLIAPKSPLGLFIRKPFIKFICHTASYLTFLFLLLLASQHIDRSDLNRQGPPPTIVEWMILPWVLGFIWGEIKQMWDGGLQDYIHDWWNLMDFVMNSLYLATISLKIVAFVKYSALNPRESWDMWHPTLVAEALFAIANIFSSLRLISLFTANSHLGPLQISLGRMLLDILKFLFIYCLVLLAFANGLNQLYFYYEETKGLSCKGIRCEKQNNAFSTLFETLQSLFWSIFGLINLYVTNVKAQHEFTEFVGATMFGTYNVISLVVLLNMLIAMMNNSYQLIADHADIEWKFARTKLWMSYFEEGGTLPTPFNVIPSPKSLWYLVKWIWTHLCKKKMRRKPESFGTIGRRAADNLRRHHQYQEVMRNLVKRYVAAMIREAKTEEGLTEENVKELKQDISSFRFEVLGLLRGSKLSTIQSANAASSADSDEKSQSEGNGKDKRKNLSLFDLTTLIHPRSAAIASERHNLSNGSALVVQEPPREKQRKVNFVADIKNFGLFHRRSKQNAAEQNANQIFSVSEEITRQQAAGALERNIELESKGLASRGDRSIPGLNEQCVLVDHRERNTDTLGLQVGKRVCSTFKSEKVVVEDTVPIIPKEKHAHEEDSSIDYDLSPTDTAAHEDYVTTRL

In the case of `CC1CN(C(=O)c2ccc(NS(=O)(=O)c3ccc(C(C)(C)C)cc3)cc2)CC(C)O1` (configuration not stated), the activation in test [1] is 63% (active); in [10], 39.5% (active); in test [12], 30.9% (active); in test [15], 16.1% (active). Besides, the outcome in test [2], in test [3], in [4], in test [5], in [6] and in test [7] was inactive. Also, the result in test [8], in [9], in test [11], in [13], in test [14] and in [16] was inactive.

For `Cc1onc(-c2ccccc2)c1C(=O)NNC(=S)NC(=O)c1ccc(F)cc1`, the activation was 201% (active) in [1], 27.5% (active) in test [10], 110% (active) in test [12] and 58.7% (active) in test [15]. For the same compound, the result in [2], in test [3], in test [4], in test [5], in [6] and in test [7] was inactive. Besides, the result in test [8], in [9], in test [11], in [13], in test [14] and in [16] was inactive.

For `Cc1cccc(C(=O)NNC(=S)NC(=O)c2ccccc2)c1`, the activation in test [1] was 230% (active); in test [10], 54.5% (active); in test [12], 153% (active); in test [15], 83.3% (active). In addition, the result in test [2], in [3], in test [4], in test [5], in test [6] and in [7] was inactive. For the same compound, the outcome in test [8], in test [9], in test [11], in [13], in test [14] and in test [16] was inactive.

As for `COc1cccc(CNCc2ccccn2)c1OC`, the result in test [1], in [3], in test [4], in test [5], in test [6] and in [7] was inactive. For the same compound, the compound was called inactive in [9], in test [11], in test [12], in test [13], in test [14] and in test [15]. Further, in [16], the result was inactive. In addition, the activation in [2] is 56% (active); in test [10] it was 40% (active).

The inhibition is the change of the read-out against control, counted positive when it falls. With `CN(C)/C=C1\C(=O)N(c2ccc([N+](=O)[O-])cc2)N=C1c1ccccc1`, the values for the activation in [1] and in test [12] were 76% (active) and 68.6% (active), respectively. Further, the outcome in test [2], in test [3], in test [4], in [6], in test [7] and in [9] was inactive. Besides, the compound was classed as inactive in [10], in [11], in test [14], in test [15] and in test [16]. Also, the inhibition in test [5] is 85% (active); in test [13], -1.74% (active).

In the case of `O=C(NC(=S)NNC(=O)c1ccco1)c1ccc(Br)cc1`, the activation in test [1] is 149% (active); in [10] it was 32.5% (active); in [12], 22.9% (active). For the same compound, the result in test [2], in test [3], in [4], in [5], in test [6] and in test [7] was inactive. Moreover, the outcome in test [9], in [11], in test [13], in test [14], in test [15] and in test [16] was inactive.

For the compound `Cc1cccc(C(=O)NC(=S)NNC(=O)c2ccccc2Cl)c1`, the activation in test [1] was 201% (active); in [10], 34% (active); in test [12] it was 138% (active); in test [15], 85.8% (active). Also, the outcome in test [2], in [3], in test [4], in test [5], in test [6] and in test [7] was inactive. The result in test [8], in [9], in [11], in [13], in test [14] and in [16] was inactive.

As to `COc1cccc(CC2(CO)CCCN(Cc3ccccc3-c3ccco3)C2)c1` (configuration not stated), the outcome in [1], in test [2], in test [3], in test [4], in test [5] and in [7] was inactive. Besides, the outcome in test [9], in test [11], in [12], in [13], in [14] and in [15] was inactive. Also, the result in test [16] was inactive. Moreover, the inhibition in test [6] was 42% (active). In test [10], the activation is 47% (active).

In the case of `Cc1ccccc1C(=O)NNC(=S)NC(=O)c1ccc(Cl)cc1Cl`, the activation was 293% (active) in test [1], 35% (active) in test [10], 182% (active) in [12] and 84.2% (active) in test [15]. The result in [2], in [3], in test [4], in test [5], in test [6] and in [7] was inactive. The outcome in test [8], in test [9], in test [11], in test [13], in [14] and in test [16] was inactive.

As for `Cc1ccccc1OCC(O)Cn1c(=N)n(Cc2ccccc2)c2ccccc21` (configuration not stated), the activation in test [1] was 70% (active); in test [10], 52.5% (active); in [12], 9.48% (active); in [15], 18.7% (active). Besides, the outcome in test [2], in test [3], in test [4], in test [6], in test [7] and in test [11] was inactive. Further, the result in test [14] and in test [16] was inactive. Besides, the figures for the inhibition in test [5], in test [9] and in test [13] were 84% (active), 39.5% (active) and 38% (active), respectively.

`COC(=O)C1=NN(C(=O)c2ccc(C)cc2)C(O)(c2ccc(Cl)cc2)C1` (configuration not stated): the activation in [1] is 160% (active); in [10] it was 315% (active); in test [12], 96.9% (active); in test [15] it was 67.6% (active). In addition, the result in test [2], in test [3], in test [4], in [5], in [6] and in test [7] was inactive. The result in test [8], in test [9], in test [11], in test [13], in test [14] and in test [16] was inactive.

With `CN(C)CCN(C(=O)C1CCCCC1)c1nc2cc3c(cc2s1)OCO3`, the outcome in [1], in test [2], in [3], in test [4], in test [6] and in test [7] was inactive. The compound was called inactive in [9], in test [10], in test [11], in test [12], in [13] and in test [14]. Besides, the outcome in test [15] and in test [16] was inactive. The inhibition in test [5] is 75% (active).

With `Cc1ccc(C(=O)NNC(=S)NC(=O)c2ccccc2)cc1`, the activation in [1] was 239% (active); in test [10], 27% (active); in test [12], 133% (active); in test [15] it was 77.1% (active). Further, the result in test [2], in test [3], in test [4], in test [5], in test [6] and in test [7] was inactive. The result in test [8], in test [9], in [11], in test [13], in [14] and in [16] was inactive.

Turning to `CN(C)C(CNC(=O)c1ccc2c(c1)S(=O)(=O)c1ccccc1C2=O)c1ccco1` (configuration not stated), the activation in test [1] was 142% (active); in [12], 42.8% (active). The outcome in test [2], in [3], in test [4], in test [6], in test [7] and in [9] was inactive. The compound was called inactive in test [10], in test [11], in test [14], in test [15] and in test [16]. Besides, the results for the inhibition in test [5] and in [13] were 67% (active) and 29.5% (active), respectively.

For the compound `COc1ccc(Cl)cc1NC(=O)CNCC(c1ccccc1)N(C)C` (configuration not stated), the result in test [1], in test [2], in [3], in test [4], in test [7] and in [9] was inactive. Also, the outcome in test [11], in test [12], in [13], in [14], in test [15] and in test [16] was inactive. For the same compound, the inhibition in [5] was 100% (active); in test [6], 60% (active). In addition, in test [10], the activation was 52.5% (active).

Values taken from PubChem BioAssay.
